# Where “and” joins values, the source holds several entries; their conditions need not be identical. Equal entries are not always repeated. Out of some 190,000 compounds screened, about 6,900 (3.6%) were called active. This is one part of a sample in which actives are shown more often than they occur. Cut-off read from the data, not from the text of the source: active = inhibition above about 50%; inactive = the rest. More than one record can exist for a structure, and the calls need not agree.
# Biological target: Huntingtin (Homo sapiens) (UniProt P42858)
# Sequence (P42858 whole entry, looked up, stated change not applied): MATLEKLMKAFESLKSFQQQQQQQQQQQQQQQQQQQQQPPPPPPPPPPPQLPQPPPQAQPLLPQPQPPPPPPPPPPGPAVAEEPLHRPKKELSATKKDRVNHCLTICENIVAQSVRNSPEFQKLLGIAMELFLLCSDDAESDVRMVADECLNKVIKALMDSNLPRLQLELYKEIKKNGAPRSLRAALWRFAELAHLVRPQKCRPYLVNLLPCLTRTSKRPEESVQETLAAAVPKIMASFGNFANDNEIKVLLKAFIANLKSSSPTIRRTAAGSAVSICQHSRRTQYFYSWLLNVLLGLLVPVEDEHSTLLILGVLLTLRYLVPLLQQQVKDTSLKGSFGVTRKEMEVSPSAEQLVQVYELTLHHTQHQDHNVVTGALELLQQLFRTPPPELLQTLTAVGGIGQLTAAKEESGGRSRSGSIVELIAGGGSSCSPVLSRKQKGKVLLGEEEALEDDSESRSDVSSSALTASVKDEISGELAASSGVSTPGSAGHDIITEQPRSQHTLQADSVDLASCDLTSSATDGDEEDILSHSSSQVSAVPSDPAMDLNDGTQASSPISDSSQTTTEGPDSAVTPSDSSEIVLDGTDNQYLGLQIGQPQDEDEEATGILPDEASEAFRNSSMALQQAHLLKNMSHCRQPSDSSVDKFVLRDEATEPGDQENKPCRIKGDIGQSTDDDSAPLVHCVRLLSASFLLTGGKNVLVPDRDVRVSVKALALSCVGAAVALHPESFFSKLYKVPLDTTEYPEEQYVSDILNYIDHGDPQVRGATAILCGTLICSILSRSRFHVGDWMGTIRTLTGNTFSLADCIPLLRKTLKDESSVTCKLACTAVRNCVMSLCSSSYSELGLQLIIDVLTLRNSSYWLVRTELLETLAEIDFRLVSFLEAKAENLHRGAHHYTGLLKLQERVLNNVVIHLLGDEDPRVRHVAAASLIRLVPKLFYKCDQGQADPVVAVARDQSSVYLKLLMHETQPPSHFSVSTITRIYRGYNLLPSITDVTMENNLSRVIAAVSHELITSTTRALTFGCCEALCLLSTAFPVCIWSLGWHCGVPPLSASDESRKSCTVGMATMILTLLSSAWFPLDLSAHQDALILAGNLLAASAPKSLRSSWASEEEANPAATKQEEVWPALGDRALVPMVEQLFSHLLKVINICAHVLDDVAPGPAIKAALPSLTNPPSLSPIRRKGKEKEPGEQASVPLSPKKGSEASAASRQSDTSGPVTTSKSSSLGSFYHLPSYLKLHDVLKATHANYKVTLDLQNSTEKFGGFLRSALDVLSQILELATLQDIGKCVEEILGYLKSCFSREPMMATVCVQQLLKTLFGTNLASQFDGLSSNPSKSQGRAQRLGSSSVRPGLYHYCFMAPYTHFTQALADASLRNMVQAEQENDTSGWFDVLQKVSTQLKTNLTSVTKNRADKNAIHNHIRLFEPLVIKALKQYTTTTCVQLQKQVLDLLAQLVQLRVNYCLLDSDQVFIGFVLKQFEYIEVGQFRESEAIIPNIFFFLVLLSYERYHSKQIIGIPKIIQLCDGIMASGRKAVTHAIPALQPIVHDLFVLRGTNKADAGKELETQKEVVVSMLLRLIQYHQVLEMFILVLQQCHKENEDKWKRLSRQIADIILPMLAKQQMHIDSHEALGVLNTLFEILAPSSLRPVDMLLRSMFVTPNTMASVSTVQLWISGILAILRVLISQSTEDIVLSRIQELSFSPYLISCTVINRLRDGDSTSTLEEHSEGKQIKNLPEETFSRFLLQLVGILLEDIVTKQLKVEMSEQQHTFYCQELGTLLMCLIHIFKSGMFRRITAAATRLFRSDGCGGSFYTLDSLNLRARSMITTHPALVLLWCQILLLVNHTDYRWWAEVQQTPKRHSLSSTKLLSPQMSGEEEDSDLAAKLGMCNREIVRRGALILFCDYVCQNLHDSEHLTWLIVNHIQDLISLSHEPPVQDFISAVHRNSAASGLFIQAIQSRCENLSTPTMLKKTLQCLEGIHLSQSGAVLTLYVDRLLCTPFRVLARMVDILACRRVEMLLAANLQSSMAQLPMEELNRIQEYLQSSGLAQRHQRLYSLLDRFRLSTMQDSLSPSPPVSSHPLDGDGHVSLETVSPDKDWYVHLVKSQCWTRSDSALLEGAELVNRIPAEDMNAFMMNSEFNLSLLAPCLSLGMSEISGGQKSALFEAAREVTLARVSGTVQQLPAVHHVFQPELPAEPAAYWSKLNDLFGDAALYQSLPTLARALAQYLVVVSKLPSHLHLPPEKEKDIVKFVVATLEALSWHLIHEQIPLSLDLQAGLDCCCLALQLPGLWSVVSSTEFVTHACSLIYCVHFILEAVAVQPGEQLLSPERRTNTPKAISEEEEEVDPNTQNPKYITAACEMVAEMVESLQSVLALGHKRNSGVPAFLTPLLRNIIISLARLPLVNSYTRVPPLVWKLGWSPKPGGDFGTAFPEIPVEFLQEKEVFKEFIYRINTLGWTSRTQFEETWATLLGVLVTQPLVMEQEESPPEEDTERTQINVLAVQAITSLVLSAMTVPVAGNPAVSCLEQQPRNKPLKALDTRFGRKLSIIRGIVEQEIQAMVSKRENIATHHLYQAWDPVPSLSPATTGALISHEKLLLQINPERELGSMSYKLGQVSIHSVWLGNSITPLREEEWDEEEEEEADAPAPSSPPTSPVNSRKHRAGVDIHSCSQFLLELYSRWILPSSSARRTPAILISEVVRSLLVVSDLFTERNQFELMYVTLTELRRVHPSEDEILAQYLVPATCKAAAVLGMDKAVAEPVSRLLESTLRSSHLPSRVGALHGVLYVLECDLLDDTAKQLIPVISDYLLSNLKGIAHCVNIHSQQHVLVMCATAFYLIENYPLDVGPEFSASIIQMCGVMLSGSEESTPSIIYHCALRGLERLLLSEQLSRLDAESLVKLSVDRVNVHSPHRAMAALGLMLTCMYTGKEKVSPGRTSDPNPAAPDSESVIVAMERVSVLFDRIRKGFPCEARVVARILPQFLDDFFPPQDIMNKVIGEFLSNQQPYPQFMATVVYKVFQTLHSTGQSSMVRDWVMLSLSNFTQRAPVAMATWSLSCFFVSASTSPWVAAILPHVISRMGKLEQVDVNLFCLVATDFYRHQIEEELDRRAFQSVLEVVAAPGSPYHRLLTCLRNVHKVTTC
# Assay: mutant huntingtin-calmodulin interaction inhibitors – biochemical, AlphaScreen, primary screen (AID 1671202);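 note: 0% = both proteins with DMSO and 100% = one protein alone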
# Conditions: AlphaScreen His-mHTT/GST-CaM binding, luminescence; at 15 µM, stronger effect = higher value
row,Structure (SMILES),inhibition
1,COc1ccc(OC)c(Nc2ncc3c(n2)CCN(Cc2ccccc2)C3)c1,10.5% (inactive)
2,Cc1ccc([C@H]2C[C@H](O)[C@@H](n3cc(COC(=O)c4ccccc4)nn3)CN2CC2CCCCC2)cc1,23.1% (inactive)
3,O=C(NC(Nc1cccc([N+](=O)[O-])c1)C(Cl)(Cl)Cl)c1ccc(Br)cc1 (stereo unspecified),76% (active)
4,CC(C)Cn1c(C2CCN(C(=O)c3n[nH]c4c3CCCC4)C2)nc2ccncc21 (stereo unspecified),5.16% (inactive)
5,COc1ccc(C(=O)COc2ccc3c(c2)OC(=Cc2cc(OC)c(OC)c(OC)c2)C3=O)cc1,2.6% (inactive)
6,O=C(c1ccc(F)cc1)N1CCCC1c1ccccc1F (stereo unspecified),-8.08% (inactive)
7,CCOc1ccc(C2CC(c3ccccc3Cl)n3nc(N)nc3N2)cc1 (stereo unspecified),36.1% (inactive)
8,COCCNC(=O)C1Cc2ccccc2N2CCN(c3ccccc3)CC12 (stereo unspecified),11.4% (inactive)
9,Cc1ccc2oc(C3Nc4ccccc4NC4=C3C(=O)CC(c3cccs3)C4)cc(=O)c2c1 (stereo unspecified),4.8% (inactive) and 92% (active)
10,O=C(CSc1ncc(CO)n1Cc1ccccc1)Nc1ccc([N+](=O)[O-])cc1,20.9% (inactive)
11,CCNc1cc(N2CCCC(CCC(=O)N3CCN(c4ccccn4)CC3)C2)ncn1 (stereo unspecified),1.12% (inactive)
12,O=C(c1ccc2nc3ccc(Cl)cc3c(=O)n2c1)N1CCN(c2cccc(Cl)c2)CC1,6% (inactive)
13,CN(Cc1ccccc1)C(=O)c1ccc(N2CC3CC(C2)c2cccc(=O)n2C3)c([N+](=O)[O-])c1 (stereo unspecified),9% (inactive)
14,COc1ccc(C2CC(C(F)(F)F)n3ncc(C(=O)Nc4cc(C)ccc4C)c3N2)cc1OC (stereo unspecified),27% (inactive)
15,O=C1Nc2ccccc2Oc2cc([N+](=O)[O-])cc(Oc3ccccc3Br)c21,32% (inactive)
16,N#CC1=C(N)Oc2n[nH]c(C(F)(F)F)c2C1c1cccnc1 (stereo unspecified),-2% (inactive)
17,O=C1CCN(Cc2ccccc2)CCN1[C@H](CSc1ccccc1)c1ccccc1,98.8% (active)
18,COc1cccc2cc(C(=O)NCCn3ccnc3C)oc12,-8.3% (inactive)
19,CCn1c(=NC(=O)c2ccc(S(=O)(=O)N(C)C)cc2)sc2cc(F)ccc21,3% (inactive)
20,CC(C)C[C@@H](COCc1ccc(Cl)cc1)N1CCN(C(=O)c2ccc(Cl)cc2Cl)CCC1=O,86% (active)
21,COc1ccc(Nc2nc(Cl)nc(NCCN3CCOCC3)n2)c(OC)c1,4% (inactive)
22,Cc1cccc(NC(c2cccc(F)c2)c2ccc3ccc(C)nc3c2O)n1 (stereo unspecified),76% (active)
23,CC(C)NC(=O)N1CCCC(c2cccc(C(=O)NCc3ccc(Cl)cc3)c2)C1 (stereo unspecified),2.21% (inactive)

row,Structure (SMILES),inhibition
1,COCCN1C(=O)c2ccccc2C(C(=O)NCC2CCCO2)C1c1ccc(F)cc1 (stereo unspecified),0% (inactive)
2,O=C(Cc1ccc(F)cc1)N1CCc2[nH]cnc2C1c1ccccn1 (stereo unspecified),81.1% (active)
3,COc1ccc(CNC(=O)C2CC(=O)N(c3ccc(OCc4ccc(F)cc4)cc3)C2)cc1 (stereo unspecified),-13.8% (inactive)
4,CCn1cc2c3c(cccc31)CN(C(=O)Nc1cc(C)ccc1OC)CC2,60.9% (active)
5,CCOC(=O)C1CCCN(CC(O)COC2CC3CCC2(C)C3(C)C)C1 (stereo unspecified),6.9% (inactive)
6,COc1ccc(-c2csc(=Nc3ccccc3)n2C)cc1,29% (inactive)
7,COC(=O)Nc1nc(CC(=O)NCc2nc3ccccc3[nH]2)cs1,-0.6% (inactive)
8,COc1ccc(-c2ccc3nc(N4CCC(C(N)=O)CC4)sc3n2)cc1,27% (inactive)
9,CCN(CC)S(=O)(=O)c1ccc2oc(C(=O)NCC3CCCO3)c(C)c2c1 (stereo unspecified),6% (inactive)
10,O=C(NCC1CCCO1)N1CCc2nc3cc(-c4ccccc4Cl)[nH]n3c(=O)c2C1 (stereo unspecified),5.22% (inactive)
11,COc1cc(-c2ccc(O)c(O)c2)cc(=O)c2c(C)oc(C)c12,49% (inactive)
12,COc1ccc(C(=O)NCCc2nc3ccccc3n2Cc2ccccc2C)cc1OC,77% (active)
13,CCn1cc(-c2ccc(C)cc2)cc1C(=O)NCc1cccnc1,46.7% (inactive)
14,COc1ccc(-n2nc3cc(C)c(NC(=O)c4ccccc4F)cc3n2)cc1,-3.4% (inactive)
15,CCNC(=O)c1c(O)c2cccc3c2n(c1=O)CC3,0% (inactive)
16,O=C(c1cccc2[nH]cc(CN3CCCC3)c12)N1CCN(c2ccccc2)CC1,54.3% (active)
17,Cc1cccc(CNC(=O)c2cc(C(C)C)n3nccc3n2)c1,-134% (inactive)
18,Cc1ccc(F)cc1NC(=O)Cn1c(=O)nc(N2CCCCC2)c2ccccc21,12.4% (inactive)
19,COc1ccc(C(=O)Nc2ccc(-n3nncc3-c3ccccc3)cc2)c(OC)c1,31% (inactive)
20,CCCCC(=O)N1CCc2cc(OC)c(OC)cc2C1COc1ccc(C(=O)OC)cc1 (stereo unspecified),18.4% (inactive)
21,N#Cc1ccc(C(=O)NCc2[nH]nc3ccccc23)cc1,64.3% (active)
22,Cc1ccc(CN2CCc3nc(N4CCCC4)ncc3C2)cc1,12.2% (inactive)
23,CC(=O)N1CCc2cc(Br)cc(S(=O)(=O)NCCc3ccccc3)c21,20% (inactive)

row,Structure (SMILES),inhibition
1,CCCN1C(=O)COc2ccc(-c3noc(-c4ccccc4C(F)(F)F)n3)cc21,-2.1% (inactive)
2,CCOC(=O)C1CCc2sc(NC(=O)C3COCC(=O)N3Cc3ccccc3)nc21 (stereo unspecified),64.1% (active)
3,O=C(NC(n1cnc2c(Cl)ncnc21)C(Cl)(Cl)Cl)c1ccccc1 (stereo unspecified),-3% (inactive)
4,C[C@H]1CN(c2ccc(Br)cc2)C(=O)[C@@H]1CC(=O)Nc1ccc(Br)cc1,2.2% (inactive)
5,Cc1ccc2[nH]c3c(c2c1)CCCC3O (stereo unspecified),19.3% (inactive)
6,O=C(Nc1cccc(F)c1)N1CCC(N2CCN(Cc3ccc(F)cc3)C2=O)CC1,13% (inactive)
7,O=S(=O)(NCCc1ccc(F)cc1)c1ccc(F)cc1,-3.6% (inactive)
8,O=C(NCc1[nH]nc2ccccc12)c1ccc(Br)o1,-1.8% (inactive)
9,Cc1ccccc1-n1c(=O)n(C2CC2)c(=O)c2c1ncn2Cc1c(F)cccc1F,-4.6% (inactive)
10,COc1cccc(N2CCN(C(=O)c3cccs3)C(C)C2=O)c1 (stereo unspecified),-6.9% (inactive)
11,Cc1nc(-c2ccccc2)oc1CC(=O)NCCN1CCCCCC1,100% (active)
12,CCCCN(C)S(=O)(=O)c1ccc(C(=O)Nc2nnc(C)o2)cc1,32% (inactive)
13,CC(=O)NC(Cc1c[nH]c2ccccc12)C(=O)O (stereo unspecified),3.4% (inactive)
14,CN(C)c1ccc(Nc2nc(-c3ccc(Cl)cc3)cs2)cc1,57.2% (active)
15,Cc1cc(C(=O)N2CC(C(=O)N3CCN(c4ccc(Cl)c(Cl)c4)CC3)C2)no1,66.7% (active)
16,COc1cc(OC)c2c(c1)OC(=O)CC2c1cc(OC)c(OC)c(OC)c1 (stereo unspecified),3.2% (inactive)
17,O=C(c1ccc(C(F)(F)F)cc1)N1CCC(=O)N([C@H](COCc2ccccc2)Cc2ccccc2)CC1,99.4% (active)
18,COc1ccc(NC(=O)c2cc(S(=O)(=O)NCCc3ccc(Cl)cc3)ccc2F)cc1,20% (inactive)
19,CC(C)(C)[C@H]1CCSC2=NCCC[C@]2(c2ccccc2)C1,7% (inactive)
20,CCCc1cc(C2CCCN2Cc2cc(OC)c(OC)cc2OC)no1 (stereo unspecified),37.6% (inactive)
21,COCCNC(=O)NCCn1ccnc1C,-11.5% (inactive)
22,Cc1ccc(NC(=O)N2CCCC(CC(=O)N3CCN(c4ccccc4F)CC3)C2)cc1 (stereo unspecified),8.68% (inactive)
23,COc1ccc(NC(=O)C2=C(C)Nc3ncnn3C2c2cc(OC)c(OC)cc2OC)cc1 (stereo unspecified),0% (inactive)

row,Structure (SMILES),inhibition
1,CC1CC(C)CN(S(=O)(=O)c2ccc(C(=O)Nc3nc(-c4ccccn4)cs3)cc2)C1 (stereo unspecified),17% (inactive)
2,O=C(Nc1ccc(F)cc1F)N1CCc2nc[nH]c2C1,-5.8% (inactive)
3,CCOc1ccc(-c2ccc(N3CCN(C(=O)Cn4cnc5ccccc54)CC3)nn2)cc1,14.5% (inactive)
4,O=C(N=c1sccn1CC(=O)N1CCCC1)c1ccccc1Cl,7% (inactive)
5,COc1ccc(C(=O)Sc2nc(C)cc(C)n2)cc1,98% (active)
6,COCC(=O)N1CCCC(c2ccnc(-c3ccccc3)n2)C1 (stereo unspecified),-3.3% (inactive)
7,O=C1CSC(c2ccccc2[N+](=O)[O-])N1c1ccc(Br)cc1 (stereo unspecified),28% (inactive)
8,Cc1[nH]c(=O)[nH]c(=O)c1S(=O)(=O)NC1=NCCS1,3% (inactive)
9,COc1cc(OC)c(OC)cc1CN1CCN(Cc2ccc3c(c2)OCO3)CC1,2.4% (inactive)
10,COc1ccccc1CNC(=O)C1CCN(c2cncnc2N2CCN(C)CC2)CC1,5.19% (inactive)
11,COc1cccc(Nc2ncc3c(n2)CCN(Cc2ccc(F)c(F)c2)C3)c1,33.9% (inactive)
12,COc1ccccc1N1CCN(C(=O)C(c2ccccc2)c2ccccc2)CC1,38.2% (inactive)
13,O=C(C1CCN(S(=O)(=O)c2ccc3[nH]c4c(c3c2)CCCCC4)CC1)N1CCCC1,56.3% (active)
14,CN(C)c1ccc(CNCC23CC4CC(C2)CC(c2ccccc2)(C4)C3)cc1,100% (active)
15,CNC(=O)c1ccc2c(c1SC)C(=O)c1ccccc1C2=O,-3% (inactive)
16,CN(C(=O)c1ccccn1)C1(C(=O)NC2CCCC2)CCCCC1,-4% (inactive)
17,Cc1c(Cl)cccc1NC(=O)c1ccc(F)c(S(=O)(=O)N2CCCC2)c1,3% (inactive)
18,Cc1ccc(C(=O)N2CCCC(COc3ccc(C(=O)N4CCOCC4)cc3)C2)cc1 (stereo unspecified),5.35% (inactive)
19,Cc1ccc2nc(C(=O)NCc3cc(F)ccc3F)cn2c1,-9% (inactive)
20,COCCCNC(=O)C1(C)CCC(=O)N1Cc1ccc(C)cc1 (stereo unspecified),3.12% (inactive)
21,CC(C)Cn1cc2c3c(cccc31)CN(C(=O)Nc1ccc(F)cc1)CC2,0.25% (inactive)
22,CCn1c(N2CCCC(C(=O)NCc3cccc(C)c3)C2)cc(=O)n(C)c1=O (stereo unspecified),7.32% (inactive)

# Source: PubChem BioAssay AID1671202 (University of Kansas High Throughput Screening Laboratory, 2021)
